Source: PubChem BioAssay AID2685 (National Center for Advancing Translational Sciences (NCATS), 2010)
Among all 320,000 compounds or so, about 2,100 (0.66%) were called active. Another 53% or so got no clear call; they are omitted. Calls follow the shape of the dose curve; as a rule, active = well fitted inhibition curve with a large enough effect in the signal ratio, with a control signal flat (not every such curve was filed as active); inconclusive = small, poorly fitted or top-dose-only effect, or effect the other way, or a change in a side signal; inactive = flat fitted curve, though single readings scatter; the % refers to the signal ratio. The sample as a whole holds a higher share of actives than the screen did.

Test: qHTS Assay for Lipid Storage Modulators in Drosophila S3 Cells;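 as to cell number change: cells counted by Cell Tracker Red CMTPX staining in the red channel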; as to lipid storage change, negative = inhibition: % is scaled to controls: 0 for no effect and ±100 for the full control effect
Conditions: BODIPY lipid droplet fluorescence, 18-24 h, cells fed with added oleic acid; cell number change: measured here: cell count max response; series mostly up to 46.1 µM; lipid storage change, negative = inhibition: at the top concentration
How it was run: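 Drosophila S3 cells loaded with oleic acid (400 uM, as added) and compounds at several concentrations; lipid droplets imaged by 488-nm laser-scanning cytometry, 500–530 nm intensity and object ratio to cell channel. Percent activity normalized to 20 uM Triacsin C.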
Potency is read from the fitted curve at half-maximal effect.

| Compound | lipid storage change, negative = inhibition | cell number change | Potency | outcome |
| --- | --- | --- | --- | --- |
| CC(C)c1onc(C(=O)N2CCCCCC2)c1[N+](=O)[O-] | -5% (inactive) | -15.8% |  |  |
| COC(=O)CCN(C(=O)c1ccc(C)c([N+](=O)[O-])c1)c1ccccn1 | 18% (inactive) | 16.9% |  |  |
| Cc1coc2c(C)c3oc(=O)c(CCC(=O)NCCC(=O)O)c(C)c3cc12 |  | 7.91% |  | inactive |
| Cc1ccc(/C=N/NC(=O)CSc2nc3ccccc3[nH]2)o1 |  | 23.1% |  | inactive |
| CC1Cc2ccccc2N1C(=O)CSc1nnc2c(n1)[nH]c1ccccc12 (configuration not stated) | 9.27% (inactive) | 3.16% |  |  |
| CN1C(CC(=O)c2ccccc2)CCCC1CC(O)c1ccccc1 (configuration not stated) |  | -3.64% | 18.4 µM (active) |  |
| N#Cc1c(Cl)nc(SCc2ccccc2)nc1-c1ccccc1 | -0.854% (inactive) | -2.68% |  |  |
| COc1cc(-n2c(=O)c3ccccc3n(CC(=O)c3ccc(Br)cc3)c2=O)cc(OC)c1OC |  | 7.89% |  | inactive |
| Cc1cc([N+](=O)[O-])nn1CCC(=O)Nc1nccs1 | 15% (inactive) | 0.24% |  |  |
| O=C(CCN1CCOCC1)N1CCCC(Nc2ccc(F)cc2)C1 (configuration not stated) |  |  |  | inactive |
| O=C(O)c1c(Cl)cccc1Cl | 3.03% (inactive) | 4.08% |  |  |
| COP(=O)(OC)C(Nc1cc(Cl)cc(Cl)c1)c1cccc(O)c1 (configuration not stated) | -23% (inactive) | -20.9% |  |  |
| Cc1ccc(Cc2cnc(NC(=O)C3CCCO3)s2)cc1 (configuration not stated) |  | 15.9% | 2.06 µM (active) |  |
| c1ccc2c(c1)CCc1c(-c3ccncc3)n[nH]c1-2 |  | 7.47% | 18.4 µM (active) |  |
| CC(C)c1onc(C(=O)N2CCCCC2)c1[N+](=O)[O-] |  | -22.7% | 0.82 µM (active) |  |
| COCCCn1c(SCC(=O)NC(C)C)nnc1-c1ccccc1 | 9.76% (inactive) | 1.73% |  |  |
| CN(C(=O)c1ccc(NC(=O)C2CC=CCC2C(=O)O)cc1)c1ccccc1 (configuration not stated) | -13.4% (inactive) | 2.31% |  |  |
| O=C(COC(=O)c1cc2ccccc2o1)NCc1ccco1 |  | -22.2% | 0.206 µM (active) |  |
| CC(=C/c1ccccc1)/C=N/NC(=O)c1ccccn1 | 13.6% (inactive) | 10.8% |  |  |
| CCC(C)Oc1nc2c(c(=O)n(C)c(=O)n2C)n1C (configuration not stated) | 5.16% (inactive) | 14.8% |  |  |
| CCOc1ccccc1C(=O)n1nc2nc(C)cc(C)c2c1N |  | 6.26% |  | inactive |
| O=C(NCc1ccccc1)C(c1ccccc1)N(C(=O)c1csnn1)C1CC1 (configuration not stated) |  | 0.427% |  | inactive |
| O=C1C=C(NCCN2CCOCC2)CC(c2ccccc2)C1 (configuration not stated) | 27.3% (inactive) | -2.43% |  |  |
| O=C(CCl)N1N=C(c2ccco2)CC1c1cccs1 (configuration not stated) |  | -16% | 23.1 µM (active) |  |

| Compound | lipid storage change, negative = inhibition | cell number change | Potency | outcome |
| --- | --- | --- | --- | --- |
| CCCSc1nnc(NC(=O)CSc2nc3[nH]c(=O)cc(O)c3s2)s1 | -8.42% (inactive) | -1.41% |  |  |
| O=C(CCn1[nH]c(=O)c2ccccc2c1=O)NCCO |  | 1.53% | 11.6 µM (active) |  |
| Cc1ccc(CSc2nnc([C@@H]3CCCN3C(=O)OC(C)(C)C)o2)cc1 | 3.95% (inactive) | 17.7% |  |  |
| O=C1/C(=C\c2ccsc2)N2CCC1CC2 | -13% (inactive) | 5.98% |  |  |
| CCOC(=O)c1cc(-c2ccccc2)nn1Cc1cc(CC)no1 | 3.3% (inactive) | -20.2% |  |  |
| Cc1ccc(OCC(=O)N2CCN(C(=O)Cc3ccccc3)CC2)cc1 | 9.56% (inactive) | 24.1% |  |  |
| COc1cc(/C=N/NS(=O)(=O)c2ccccc2)ccc1OS(=O)(=O)c1ccc(C)cc1 |  | 20.6% |  | inactive |
| COc1cc(F)c(C2=CC(=O)C[C@H](c3ccc(F)cc3)C2)cc1F |  | -1.88% | 0.731 µM (active) |  |
| O=C(CSc1nnc(-c2ccccc2)o1)NC1CC1 | 2.05% (inactive) | -4.73% |  |  |
| COc1ccc2nc(SCC(=O)NC3CCCCC3)[nH]c2c1 | 7.03% (inactive) | 19.4% |  |  |
| COCCCN1C(=O)C(O)=C(C(=O)c2ccco2)C1c1ccccc1 (configuration not stated) |  | -2.26% | 3.66 µM (active) |  |
| OC1(c2ccccc2F)CCN(Cc2nnc(-c3ccccc3)o2)CC1 |  | -15% |  | inactive |
| CC(Sc1nc(N2CCOCC2)nc(N2CCOCC2)n1)C(=O)Nc1ccccc1 (configuration not stated) | 0.66% (inactive) | -7.21% |  |  |
| O=C(c1ccc(Cl)cc1)c1ccc(CN2C(=O)c3ccccc3C2=O)o1 | 2.8% (inactive) | 8.92% |  |  |
| Cc1ccccc1-n1c(Cn2c(=O)sc3ccccc32)nnc1SCC(=O)N1CCOCC1 | -10.7% (inactive) | -4.41% |  |  |
| Cc1ccc(C(=O)NNC(=O)CSc2nnc3c(n2)[nH]c2ccc(F)cc23)cc1 | 3.4% (inactive) | 6.2% |  |  |
| O=C(CSc1nc(-c2ccc(F)cc2)nc2c1Cc1ccccc1O2)Nc1ccc(C(=O)O)cc1 | 4.47% (inactive) | -7.56% |  |  |
| O=C(Nc1ccc(Br)cc1)C1CCCN(C2=NS(=O)(=O)c3ccccc32)C1 (configuration not stated) | 7.4% (inactive) | 0.774% |  |  |
| CCOc1ccc(CCNC(=O)c2ccc3ccccc3n2)cc1OCC |  | -6.07% | 8.2 µM (active) |  |
| COc1ccc(C)cc1NC(=O)NCCC1=CCCCC1 |  |  |  | inactive |
| Cc1ccc(S(=O)(=O)C2(C(=O)N3CCN(c4cc(C)ccc4C)CC3)CC2)cc1 | 6.15% (inactive) |  |  |  |
| COc1ccc([C@@H]2[C@@H]3C(=O)N(C(C)(C)C)C(=O)[C@@H]3[C@]3(CC(C)C)C(=O)N(c4ccc(C(F)(F)F)cc4)C(=O)N23)cc1 |  | 18.1% | 20.6 µM (active) |  |
| O=C(CNC(=O)C1CCCCC1)Nc1cc(Cl)cc(Cl)c1 |  |  |  | inactive |
| Cc1ccccc1S(=O)(=O)Oc1ccccc1C(=O)Oc1ccccc1 |  | -11.7% |  | inactive |
